Sampled rows, rich in hits. Any-hit rate of the full collection: about 3.7%.
A549 tox: Nrf2 qHTS screen for inhibitors: counterscreen for cytotoxicity; A549 ARE-Fluc cells, CellTiter-Fluor viability, 18-24 h; Potency, µM (series often up to 46 µM), for inactives: at the highest dose activity change, negative = cytotoxicity, usual class: inhibitors; 390,000 tested, 0.16% active; AID 504648, 2011; note: potency is the fitted concentration of half-maximal effect; % is set by controls: 0 for no effect and ±100 for the full control effect
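A549 ARE-Fluc cells in 5% FBS OPTI-MEM, 5000 cells/well, rested 2 h then exposed to compounds in concentration-response for 18-24 h at 37 °C. Viability by CellTiter-Fluor fluorescence (Ex 405/Em 525) after 30 min; luciferase luminescence (BugLite, 15 min, RT) read afterwards.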
miR-21 act: qHTS Assay for Modulators of miRNAs and/orActivators of miR-21 | 340,000 tested, under 10 active | AID 2288, 2010 | HeLa miR-21 FLuc reporter, luciferase, 48 h | Potency, µM (highest dose often 38.3 µM), inactives show at the highest dose activity change, positive = activation, most hits filed as activators;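 note: % of control where 0% means no effect; miR-21 action dims this reporter so a rising signal means less miR-21 action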
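HeLa cells stably expressing CMV-driven firefly luciferase with a downstream miR-21 binding sequence, endogenously expressing miR-21, were treated with titrations (up to about 40uM final) for 48 hours at 37 degree Celsius. Luciferase luminescence was read after lysis.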
p53 reactivator: qHTS assay for re-activators of p53 using a Luc reporter; H1299 p53-A138V BP100-luciferase reporter, luminescence, 24 h; 320,000 tested, 0.063% active; Potency, µM (highest dose often 92.2 µM), without a hit: top-dose activity change, positive = activation, actives largely listed as activators; note: potency is the fitted concentration of half-maximal effect; % of control where 0% means no effect; nearly all actives have a fitted effect of over 45% in size
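p53-null H1299 cells stably carrying temperature-sensitive p53-A138V and a BP100-luciferase reporter were pinned with compounds (4-point, 1:5 series) and held 24 hrs at 37 deg C. Luminescence was read 10 min after detection reagent.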
Nrf2 activator: qHTS of Nrf2 Activators; AREc32 ARE-luciferase reporter (MCF7-derived line), luminescence, 24 h; Potency, µM (highest dose often 46.1 µM), without a hit: top-dose activation, hits mostly activators; 410,000 tested, 0.31% active; AID 624171, 2012; note: potency is the fitted concentration of half-maximal effect; % of control where 0% means no effect; nearly all actives have a fitted effect of over 65% in size
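Steps: seed AREc32_Fluc cells (1000/well, 5% FBS OPTI-MEM); incubate overnight at 37 deg C; add 23 nL compound; incubate 24 hr; add Steady-Glo; hold 30 min RT; read luminescence.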
ClpP mod: qHTS Assay for Activators of ClpP; ATP-dependent Clp protease proteolytic subunit (Bacillus subtilis (strain 168)), P80244; AID 651965, 2013; 340,000 tested, 1.9% active; purified B. subtilis ClpP, FRET peptide cleavage, 20 min; Potency, µM (top dose mostly 57.5 µM), for the others: at the top dose activity change, negative = active; active = well fitted falling curve with a large enough effect; inconclusive = small, poorly fitted or top-dose-only effect; inactive = no such curve, though single readings can be large or run the other way; note: potency is the fitted concentration of half-maximal effect; the source files actives as falling curves though it sought activators and does not explain the sign; nearly all actives have a fitted effect of over 65% in size
Target sequence (P80244 whole entry, looked up): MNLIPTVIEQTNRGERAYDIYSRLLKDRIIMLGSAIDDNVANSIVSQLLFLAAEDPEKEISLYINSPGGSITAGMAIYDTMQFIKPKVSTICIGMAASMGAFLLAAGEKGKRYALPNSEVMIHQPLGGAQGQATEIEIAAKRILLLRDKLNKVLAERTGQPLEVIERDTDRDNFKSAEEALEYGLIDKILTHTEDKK
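Buffer: 100 mM Tris/HCl pH8, 100 mM KCl, 0.05% low protease BSA, 2.5% glycerol, 0.01% Tween-20. ClpP 10 microg/mL final; 20 min RT; delta FRET normalized to ADEP and DMSO controls.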
Nrf2 inh: Nrf2 qHTS screen for inhibitors. A549 ARE-Fluc reporter, luciferase luminescence, 18-24 h. AID 504444, 2011. 360,000 tested, 2.1% active. Potency, µM (doses to about 46 µM), inactives show at the top dose activity change, negative = inhibition, usual class: inhibitors; note: potency is the fitted concentration of half-maximal effect; % is set by controls: 0 for no effect and ±100 for the full control effect; nearly all actives have a fitted effect of over 60% in size
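Reporter: ARE-Fluc in A549. Exposure: 18-24 h, 37 °C, 5% CO2, 5% FBS OPTI-MEM. Readouts: fluorescent cytotoxicity (CellTiter-Fluor), then luminescent Nrf2 signal after BugLite.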
An asterisk follows results filed as active; ? = inconclusive; · = not tested or not shown; [ ] = remark or other dose. Unless noted, calls come from the whole dose curve; as a rule, active = well fitted curve in the direction sought with a large enough effect; inconclusive = small, poorly fitted or top-dose-only effect, or another doubt; inactive = no such curve, though single readings can be large; an effect the other way counts as inactive or inconclusive.

SMILES	A549 tox	miR-21 act	p53 reactivator	Nrf2 activator	ClpP mod	Nrf2 inh
CC1=C(C(=O)OC2CCCCC2)C(c2ccccc2)NC(=O)N1 (stereo not given)	1%	0%	-19%	0%	2.8µM*	?
C=CC(=O)Nc1cccc(Oc2ccnc(Nc3ccc(N4CCN(C)CC4)cc3)n2)c1	1.6µM*	·	·	17%	-2%	?
CCCn1c(NC(=O)CCNC(=O)c2ccccc2Cl)nc2ccccc21	0%	·	-3%	6%	0%	13%
Cc1ccc(SCc2nc(-c3ccc(C(=O)NCC(C)c4ccccc4)cc3)oc2C)cc1 (stereo not given)	8%	?	·	4%	4%	9.2µM*
N#Cc1c(N)n(-c2ccc(N)cc2)c2nc3ccccc3nc12	-1%	-21%	-2%	0%	·	-2%
O=C1C(NS(=O)(=O)c2cccs2)=C(N2CCN(c3cccc(C(F)(F)F)c3)CC2)C(=O)c2ccccc21	?	8%	1%	21%	4%	21µM*
Cc1nc(-c2coc3cc(O)c(C)cc3c2=O)cs1	-7%	3%	39%	2%	-25%	10µM*
C#CC(=O)N(c1cccc(OC)c1)C(C(=O)NC1CCCC1)c1cccs1 (stereo not given)	-15%	?	-11%	-2%	-1%	16µM*
COc1ccc(S(=O)(=O)Nc2ccccc2OC)cc1NC(=O)c1cc2ccccc2oc1=O	-6%	-68%	22µM*	5%	-3%	14%
Cc1ccc(C2C3CSCC=C3C(C#N)=C(N)C2(C#N)C#N)cc1 (stereo not given)	?	0%	11%	?	-9%	15µM*
COc1ccc(CN2CCN(c3cc(C)nc4c5c(C)cc(C)nc5nn34)CC2)cc1F	13%	-5%	2%	0%	11µM*	14%
N#Cc1nc(-c2ccc(COc3ccc(Cl)cc3)o2)oc1N1CCC(C(N)=O)CC1	-20%	26%	·	-1%	32µM*	?
CCOC(=O)NC(=O)COC(=O)c1ccc(Sc2ncn[nH]2)c([N+](=O)[O-])c1	-5%	-1%	5%	-1%	16µM*	1%
CC(C)(C)c1cc(C(=O)NNc2cc(C(F)(F)F)ccc2Cl)n(Cc2ccccc2)n1	?	24%	18%	8%	3.2µM*	?
COc1ccc(NC(=O)CSc2nncn3c2cc2occc23)c(OC)c1	2%	2%	·	?	1%	11%
CCC(=O)N1CCc2cc(Br)cc(S(=O)(=O)CCC(=O)NCCc3ccccc3Cl)c21	0%	7%	·	1%	2%	-12%[9.27 µM]
COc1cccc(-c2nnc(-c3ccc(C(F)(F)F)cc3)o2)c1OC	-4%	-32%	?	3%	-21%	?
CCC(=O)N1CCc2cc(S(=O)(=O)N(C)c3cccc(C)c3)ccc21	7%	-9%	·	0%	3%	0%
CCCCn1c(=O)c2oc3ccccc3c2n(CC(=O)Nc2cccc(Cl)c2C)c1=O	-5%	2%	·	2%	-3%	23%
Cc1c(C(=O)O)oc2c3c(ccc12)OCCO3	-1%	-7%	-3%	3%	18µM*	9%
CCOc1ccc(N2CC(C(=O)Nc3ccc(S(=O)(=O)N4CCCC4)cc3)CC2=O)cc1 (stereo not given)	-2%	2%	-2%	0%	·	-3%
CN1CCOC(c2ccccc2)c2ccccc2C1 (stereo not given)	0%	-3%	·	-1%	-1%	6%
COC/C=C/c1cc(F)c(S(=O)(=O)N2CCN(S(=O)(=O)c3ccc4c(c3)OCCO4)CC2)cc1F	-4%	·	·	·	·	-23%
COc1ccccc1C(=O)NC(C)c1ccccc1 (stereo not given)	2%	-5%	-2%	2%	-1%	?
CCN(Cc1cc2cc(OC)ccc2[nH]c1=O)C(=O)c1ccncc1	-4%	-2%	-10%	-1%	?	-25%
SMILES	A549 tox	miR-21 act	p53 reactivator	Nrf2 activator	ClpP mod	Nrf2 inh
CC(NC(=O)c1ccccc1O)c1ccccc1 (stereo not given)	-8%	-1%	-5%	-1%	16µM*	7%
CC(C)C[C@@H](CN)NC(=O)c1nc[nH]c1C(=O)N[C@@H](CC(C)C)C(=O)CNC[C@H](C)NC(=O)c1nc[nH]c1C(=O)N[C@@H](CC(=O)O)C(=O)O	-5%	·	·	-1%	1%	2%
O=C(CSc1nc2c(c(=O)[nH]1)CCC2)Nc1cc(C(F)(F)F)ccc1Cl	10%	16%	·	-1%	1%	?
CCn1c(C(=O)NCc2cc(Br)ccc2OC)cc2oc3ccccc3c21	0%	14%	·	0%	4%	?
CCOC(=O)CNc1c(-c2ccc(F)cc2)nc2cnccn12	18%	-1%	1%	0%	25µM*	-17%
Cc1cccc(COCC(Cc2ccccc2)N2CCN(C(=O)c3cccc(Cl)c3)CCC2=O)c1 (stereo not given)	?	-1%	-4%	5%	-6%	21µM*
COc1cc([N+](=O)[O-])ccc1NC(=O)NCc1ccco1	-4%	-11%	11%	10%	1%	-26%
O=C(Nc1ccc(F)cc1F)c1cc2c(=O)n3ccccc3nc2s1	-1%	-14%	·	5%	4%	15%
O=C(O)c1cc(O)c2c(c1)[C@@H]([C@H]1c3cc(C(=O)O)cc(O)c3C(=O)c3c(O[C@@H]4O[C@H](CO)[C@@H](O)[C@H](O)[C@H]4O)cccc31)c1cccc(OC3O[C@H](CO)[C@@H](O)[C@H](O)[C@H]3O)c1C2=O (stereo not given in full)	-9%	·	-11%	-1%	-2%	-18%
COc1ccc(NS(=O)(=O)c2ccc(C)c(C(=O)NC3CCN(Cc4ccccc4)CC3)c2)cc1	-28%	16%	22%	2%	-1%	13µM*
CCOC(=O)N1CCC(NC(=O)c2cnn(-c3ccc(C)cc3)c2-n2cccc2)CC1	2%	3%	·	1%	-2%	-4%
O=C(/C=C/Nc1ccc(F)c(F)c1)c1ccc(Br)cc1	2%	-65%	?	13%	0%	?
COc1ccc(CNC(=O)c2c(O)c3cc(OC)c(OC)cc3[nH]c2=O)cc1OC	4%	-4%	29%	-1%	7.9µM*	1%
O=c1/c(=C/c2ccco2)sc2n1CN(c1ccccc1)CN=2	1%	8%	-1%	?	25µM*	·
Cc1cc2n(n1)CCCN2C(=O)Nc1ccc(Cl)cc1	0%	-33%	·	0%	-1%	·
Cc1ccc(NC(=O)C(Nc2ccccc2)c2ccccc2)cc1 (stereo not given)	5%	-16%	17%	4%	·	-1%
Cc1ccc2nc(-c3ccc(SCC(=O)Nc4nc(C)cs4)nc3)[nH]c2c1	-11%	-62%	?	7%	7.9µM*	?
COc1ccc(C(=O)c2sc3nc4c(c(C(F)(F)F)c3c2N)CN(C(C)=O)CC4)cc1OC	-19%	1%	·	4%	2%	?
CCOC(=O)c1cnc(-n2nc(C)cc2C)nc1NC	-1%	-15%	15%	-1%	32µM*	13%
NC(=O)c1ccc2nc(-c3ccccc3)c(-c3ccccc3)nc2c1	5%	-4%	-8%	-1%	4%	-29%

Compound activity as filed in PubChem.
